The entries come from a sample that favours hits as a whole.
AMA1 RON2 block: AMA1-RON2 (P. falciparum) interaction inhibition. AlphaScreen AMA1-biotinylated RON2 peptide binding. Potency, µM (highest dose often 58.2 µM), actives largely listed as inhibitors. hit rate 0.2% among 360,000. AID 720542; further: nearly all actives have a fitted effect of over 45% in size
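AMA1 (3D7) with his tag at 25 nM final met compounds first, then biotinylated RON2 peptide at 25 nM; detection used donor plus acceptor beads, 10 µg/mL apiece, read by AlphaScreen after 30 min at room temperature.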
AmpC no deterg: blocks E. coli AmpC beta-lactamase in detergent-free assay; AmpC nitrocefin hydrolysis, absorbance 480 nm, 0.0001% Triton; AID 485341; Potency, µM (series often up to 57.1 µM), most hits filed as inhibitors; P00811; hit rate 0.52% among 330,000; further: nearly all actives have a fitted effect of over 20% in size
Target sequence (P00811 whole entry, looked up): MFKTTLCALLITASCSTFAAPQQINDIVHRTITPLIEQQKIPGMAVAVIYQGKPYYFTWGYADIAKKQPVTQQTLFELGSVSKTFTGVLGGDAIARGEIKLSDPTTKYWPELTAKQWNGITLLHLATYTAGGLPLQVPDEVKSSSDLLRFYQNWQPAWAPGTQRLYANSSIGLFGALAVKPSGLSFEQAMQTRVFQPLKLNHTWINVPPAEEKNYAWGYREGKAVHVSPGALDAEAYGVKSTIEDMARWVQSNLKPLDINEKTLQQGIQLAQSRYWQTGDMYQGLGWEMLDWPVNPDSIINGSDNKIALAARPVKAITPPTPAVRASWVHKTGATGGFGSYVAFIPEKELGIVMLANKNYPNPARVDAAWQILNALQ
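20 mM phosphate pH 7.0 + 0.01% (detergent screen) or 0.0001% Triton X-100; 5.3 nM AmpC reagent; cpd preinc 15 min RT; nitrocefin (800 uM stock) to start; A480 q20 s × 4 min; Activity was normalised to no-enzyme and no-compound control wells.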
AmpC inh detg: AmpC beta-lactamase inhibition with detergent present. hit rate 0.041% among 370,000. AmpC hydrolysis of nitrocefin, absorbance 480 nm, 0.01% Triton. Potency, µM (titrated, usually from 114 µM), hits mostly inhibitors; further: nearly all actives have a fitted effect of over 25% in size
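20 mM phosphate pH 7.0 + 0.01% (detergent screen) or 0.0001% Triton X-100; 5.3 nM AmpC reagent; cpd preinc 15 min RT; nitrocefin (800 uM stock) to start; A480 q20 s × 4 min; Activity was normalised to no-enzyme and no-compound control wells.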
SARS PLpro yeast: SARS-CoV PLP inhibition in yeast; S. cerevisiae expressing SARS-CoV PLpro, growth rescue; Potency, µM (doses to about 32.9 µM), usual class: activators; hit rate 0.19% among 330,000; AID 485353; calls by dose curve; further: nearly all actives have a fitted effect of over 55% in size
Shiga inhibitor: blocks Shiga toxin action in Vero cells. Vero cells, Shiga toxin protein synthesis inhibition reporter. inhibition, % at 38.7 µM. hit rate 9.2% among 290,000. AID 2315; in the data active means inhibition mostly above about 28%, no sharp cut-off; inactive means mostly below about 43%
CHX counter: counter-screen hit for Shiga toxin inhibitors, cycloheximide. cell reporter, cycloheximide protein synthesis inhibition counterscreen. hit rate 12% among 300,000. max response, %; in the data active means max response mostly above about 13%, no sharp cut-off; inactive means mostly below about 14%; further: read at 38.3 µM for the half of the compounds with a filed dose
Large screens that a line does not name were inactive. Unless noted, the call rests on the fitted dose curve; in most records, active means well fitted curve in the direction sought with a large enough effect; inconclusive means small, poorly fitted or top-dose-only effect, or another doubt; inactive means no such curve, though single readings can be large; an effect the other way counts as inactive or inconclusive.

COc1ccc(OCCSc2nc(N)cc(=O)[nH]2)cc1	none
Cc1onc(-c2ccccc2)c1C(=O)Nc1sc2c(c1C(N)=O)CCC2	none
O=C(OCc1ccc(Cl)cc1)c1cccnc1Cl	CHX counter 18
CCCCn1nc2cc(C(=O)NCC34CC5CC(CC(C5)C3)C4)ccc2c1OCC	AmpC no deterg inconclusive
O=C1CC(c2ccccc2)Sc2nc3ccccc3n21 (centres undefined)	Shiga inhibitor 99, CHX counter 41
C[C@]12C[C@H](O)[C@@H]3c4ccc(O)cc4CCC3[C@@H]1CCC2=O (some centres undefined)	none
O=C(/C=C/NNC(=O)c1ccc(Cl)cc1)c1ccccc1	Shiga inhibitor 47, CHX counter 31
C=CCNC(=S)N/N=C/c1ccc(-c2ccc(Cl)cc2Cl)o1	none (no result: AmpC no deterg, AmpC inh detg, SARS PLpro yeast, Shiga inhibitor, CHX counter)
Cc1cccc(C(=O)N/N=C/c2ccc(OCC(=O)N3CCCCC3)cc2)c1	none
Cc1ccnc(NC(=O)c2cccc(NC(=O)Cc3ccccc3)c2)c1	CHX counter 15.3
COC(=O)COc1ccc(-c2nccc(-c3ccccn3)n2)cc1	none
O=C(c1ccccc1)C(CCc1ccccn1)CCc1ccccn1	none (no result: AmpC no deterg, AmpC inh detg, SARS PLpro yeast, Shiga inhibitor, CHX counter)
Cc1ccc(S(=O)(=O)N2CCC(C(=O)Nc3ccccc3N3CCCCC3)CC2)cc1	AmpC inh detg 31.6µM
COc1ccccc1NC1SC(=O)N(c2ccccc2)C1=O (centres undefined)	none
COC(=O)c1ccc(C(=O)OC)c(NS(C)(=O)=O)c1	none
CCOC(=O)N1CCN(Cc2nc3cc(NC(=O)c4cccs4)ccc3n2CC)CC1	CHX counter 25
O=C1CCCc2c1nc(-c1ccccc1)n2O	none
O=C(CCCNC(=O)c1ccc(Cl)cc1)NCc1ccccc1Cl	AmpC inh detg inconclusive
COc1cccc(C(=O)Nc2ccc3c(C)cc(=O)oc3c2)c1	AmpC inh detg inconclusive, Shiga inhibitor 114.8, CHX counter 61.5
O=C(Nc1ncc(Cc2ccc(SC(F)F)cc2)s1)c1ccccc1	none
Cc1cc2n(n1)C(c1cn(-c3ccccc3)nc1C)Nc1ccccc1-2 (centres undefined)	none
Cc1c(OCc2ccc([N+](=O)[O-])cc2)ccc2c3c(c(=O)oc12)CCC3	CHX counter 30.8
NNC(=O)Cc1cn(-c2ncc(C(F)(F)F)cc2Cl)c2ccccc12	AmpC inh detg inconclusive
O=C(Nc1nc(-c2cccs2)cs1)C1=COCCO1	Shiga inhibitor 67.8, CHX counter 39.8
Clc1ccc(Cc2nc(-c3ccncc3)no2)cc1	CHX counter 17
Cc1cccc2sc(NC(=O)[C@H](C)N3C(=O)C4CC=CCC4C3=O)nc12 (some centres undefined)	none
O=C(c1cc(-c2ccc(Cl)cc2Cl)on1)N1CCCC1	Shiga inhibitor 89, CHX counter 23
CCOc1cccc(C2C(C(=O)c3ccco3)=C(O)C(=O)N2Cc2ccncc2)c1 (centres undefined)	AmpC inh detg inconclusive, CHX counter 17
Cc1csc(NC(=O)C2CCCC2)n1	CHX counter 28
Cc1cnc(NC(=O)C2CCC(C(C)(C)C)CC2)s1 (centres undefined)	AmpC inh detg inconclusive, CHX counter 20
CCCCNc1cnn(-c2ccccc2)c(=O)c1Cl	Shiga inhibitor 75.1, CHX counter 32.5
CC(=O)Nc1cc(C(=O)OCC(=O)c2ccc(Cl)cc2Cl)ccc1C	AmpC inh detg inconclusive
Fc1ccccc1N=C1NN=C(c2ccccc2)CS1	AMA1 RON2 block inconclusive, Shiga inhibitor 138.4, CHX counter 52.7
Cn1cccc1CNC(=O)Nc1ccccc1	Shiga inhibitor 52, CHX counter 43
CC(C)SCc1nc2ccccc2[nH]1	CHX counter 15
Cc1sc(N)nc1-c1ccc(Oc2ccccc2)cc1	CHX counter 19
Cc1ccc(C)c(NC(=O)COC(=O)c2nc(Cl)ccc2Cl)c1	none (no result: Shiga inhibitor, CHX counter)
CCC1(CC)C(=O)NC(=O)NC1=O	none (no result: AMA1 RON2 block, AmpC no deterg, AmpC inh detg, SARS PLpro yeast)
CNC(=O)/C=C1\NC(C)(C)Cc2ccccc21	none
Cc1cccc(S(=O)(=O)Nc2cccc(-c3ccc(N4CCCCC4)nn3)c2)c1	Shiga inhibitor 73.4, CHX counter 58.8 (no result: AMA1 RON2 block, AmpC no deterg, SARS PLpro yeast)
O=C(Oc1ccc(NC2=C(Cl)C(=O)c3ccccc3C2=O)cc1)c1ccc([N+](=O)[O-])cc1	CHX counter 18
Cc1c(Cl)c(C(=O)N2CCCc3ccccc32)nn1C	Shiga inhibitor 47
COc1ccc(NC(=S)NCc2ccco2)cc1	none
c1ccc(-c2cc(-c3ccccc3)on2)cc1	Shiga inhibitor 67, CHX counter 35
Cc1ccc2nc(-c3ccccn3)oc2c1	none
Fc1cccc(CSc2nc3ccncc3[nH]2)c1	Shiga inhibitor 50, CHX counter 32
Fc1cccc(Cl)c1CNc1ccc(N2CCCC2)cc1	AMA1 RON2 block inconclusive, CHX counter 29
O=C(O)c1ccc(N/N=C/c2cc3c(cc2[N+](=O)[O-])OCO3)cc1	Shiga inhibitor 42.2
Cn1cccc1Cc1nnc(SCC(=O)N2CCOCC2)n1-c1ccc(F)cc1	AmpC no deterg 2.5µM, SARS PLpro yeast inconclusive
Cc1ccc(N=C(NO)c2nonc2N)cc1	Shiga inhibitor 95, CHX counter 46
CCCCOCCCNC(=S)Nc1ccc(S(=O)(=O)N2CCOCC2)cc1	none
COc1ccc(-n2ccnc(NCc3ccccc3Cl)c2=O)cc1OC	none (no result: AMA1 RON2 block, AmpC no deterg, SARS PLpro yeast, Shiga inhibitor, CHX counter)
CC(=O)c1cc(-c2ccccc2)n(CC(=O)Nc2ccc(C)c(C)c2)c1C	AmpC no deterg 11µM
CCOc1ccccc1N1CC(C(=O)Nc2ccccc2N2CCCC2)CC1=O (centres undefined)	none (no result: Shiga inhibitor, CHX counter)
Fc1cccc(/C=N/Nc2nc3ccccc3[nH]2)c1	AmpC no deterg inconclusive, Shiga inhibitor 84, CHX counter 40
CS(=O)(=O)N(Cc1ccccc1)c1ccc(C(=O)Nc2ccc(C(N)=O)cc2)cc1	none
COc1cccc(CNC(=O)CCC2CCCN(C(=O)c3ccc(OC)o3)C2)c1 (centres undefined)	Shiga inhibitor 60, CHX counter 22
CCOc1ccc(-c2cn(-c3ccc(OC)cc3)c(SCC(=O)Nc3ccccc3Cl)n2)cc1	none (no result: AMA1 RON2 block, AmpC no deterg, SARS PLpro yeast, Shiga inhibitor, CHX counter)
O=C(NCc1ccc2c(c1)OCO2)c1ccc2c(c1)OCCO2	Shiga inhibitor 18

Screens deposited in PubChem BioAssay by National Center for Advancing Translational Sciences (NCATS).
